# Inconclusive results are not listed. A call without a number means that no potency is given here. The source holds several records for some structures; these can differ, active in one and inactive in another. Calls of active or inactive are those of the source. Unless noted, the call rests on the fitted dose curve; in most records, active means well fitted curve in the direction sought with a large enough effect in the repeat runs; inconclusive means weak or mixed curves; inactive means no such curve, though single readings can be large; an effect the other way counts as inactive or inconclusive.
# What was measured:
# [1] = qHTS assay to identify small molecule agonists of the vitamin D receptor (VDR) signaling pathway - cell viability counter screen (AID 743224); further: series mostly up to about 63 µM; nearly all actives have a fitted effect of over 50% in size
# In short: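 VDR-bla cell line, quantitative HTS format; 16 h compound incubation (37C, 5% CO2); ATP-based CellTiter-Glo luminescence measured in the reporter assay wells.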
# [2] = qHTS assay to identify small molecule antagonists of the vitamin D receptor (VDR) signaling pathway - cell viability counter screen (AID 743225); further: nearly all actives have a fitted effect of over 50% in size
# In short: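 Parallel cytotoxicity test: VDR-UAS-bla HEK 293T, 3 nM (final) 1-alpha,25-dihydroxyvitamin D3 with test compound, 16 h, 37C. Endpoint is CellTiter-Glo luminescence in the same wells.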
# [3] = qHTS assay to identify small molecule agonists of the NFkB signaling pathway (AID 1159509; active means well fitted curve in the direction sought with a large enough effect in the signal ratio in the repeat runs, not every such curve was filed as active; the % refers to the signal ratio; further: series mostly up to about 61 µM)
# In short: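 After overnight attachment, reporter cells received test compounds, DMSO or positive controls and were incubated 5 hr at 37 C. FRET substrate was then added for 1.5 hr at room temperature before dual-emission fluorescence reading.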
# [4] = qHTS assay to identify small molecule agonists of the NFkB signaling pathway - cell viability counter screen (AID 1159515; calls by dose curve; further: series mostly up to about 61 µM; nearly all actives have a fitted effect of over 55% in size)
# In short: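 Viability in NFkB-bla ME-180 cells was measured by CellTiter-Glo luminescence, 30 min room temperature, in wells already treated 5 hr with compounds and read for reporter FRET.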
# [5] = qHTS assay to identify small molecule agonists of the endoplasmic reticulum stress response signaling pathway (AID 1159516; active means well fitted activation curve with a large enough effect in the signal ratio in the repeat runs, not every such curve was filed as active; the % refers to the signal ratio)
# In short: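 ER stress element reporter (bla) in HeLa. 1,500 cells/well, overnight attachment; 5 hr compound; 2 hr RT substrate; dual-emission fluorescence.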
# [6] = qHTS assay to identify small molecule agonists of the endoplasmic reticulum stress response signaling pathway - cell viability counter screen (AID 1159517; calls by dose curve;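 further: HeLa cells carrying an ER stress response element beta-lactamase reporter; series mostly up to about 61 µM; nearly all actives have a fitted effect of over 50% in size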)
# In short: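 Counter-screen wells were identical to the reporter wells. Cells were plated at 1,500 per well and dosed for 5 hr, then read for luminescence 30 min after CellTiter-Glo addition.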
# [7] = target: Nuclear receptor ROR-gamma (Homo sapiens) (UniProt P51449); assay: qHTS assay to identify small molecule antagonists of the retinoid-related orphan receptor gamma (ROR-gamma) signaling pathway (AID 1159521;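 further: CHO cells with doxycycline inducible ROR-gamma driving an RORE luciferase reporter; top concentration of the series differs between compounds; nearly all actives have a fitted effect of over 50% in size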)
# In short: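 Decreased RORE-driven luciferase luminescence indicates antagonism. Tet-on RORγ CHO cells received compound, then 1 uM final doxycycline 2 h later; signal read after 16 h incubation.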
# [8] = qHTS assay to identify small molecule agonists of the AP-1 signaling pathway - cell viability counter screen (AID 1159525; calls by dose curve; further: nearly all actives have a fitted effect of over 55% in size)
# In short: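 AP-1-bla ME-180 cells in Opti-MEM with 0.5% dialyzed FBS, compound exposure 5 h at 37 C in 15-point titration. Viability read in the same wells as ATP content by CellTiter-Glo luminescence, normalised to tetra-n-octylammonium bromide and DMSO controls.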
# [9] = qHTS assay to identify small molecule agonists of the AP-1 signaling pathway (AID 1159526; calls by dose curve)
# [10] = target: Retinoic acid receptor RXR-alpha (Homo sapiens) (UniProt P19793); assay: qHTS assay to identify small molecule agonists of the RXR signaling pathway (AID 1159527; calls by dose curve; further: nearly all actives have a fitted effect of over 35% in size)
# In short: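 16 hr incubation of compound-treated RXR-alpha-UAS-bla HEK 293T cells (2% charcoal-stripped FBS, 37 C) preceded a 2 hr room-temperature LiveBLAzer FRET substrate step and blue/green fluorescence measurement.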
# [11] = qHTS assay to identify small molecule agonists of the RXR signaling pathway - cell viability counter screen (AID 1159529); further: nearly all actives have a fitted effect of over 50% in size; further: potency means the concentration at half of the fitted maximal effect
# In short: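 In this parallel viability measure, GeneBLAzer RXR-alpha HEK 293T cells (2% charcoal-stripped FBS) were given a 5 hr preincubation, treated with compounds 16 hr at 37 C, and read by CellTiter-Glo luminescence.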
# [12] = qHTS assay to identify small molecule antagonists of the retinoid acid receptor (RAR) signaling pathway - cell viability counter screen (AID 1159551); further: nearly all actives have a fitted effect of over 35% in size
# In short: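 Following overnight attachment, C3RL4 reporter cells received DMSO-dissolved compounds and then retinol (1 uM final). Six hours later at 37 C, ATP content was measured by CellTiter-Glo luminescence.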
# [13] = qHTS assay to identify small molecule antagonists of the retinoic acid receptor (RAR) signaling pathway (AID 1159552; further: nearly all actives have a fitted effect of over 50% in size)
# In short: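 C3RL4 RARE-luc cells, overnight plating; retinol 1 uM final added right after compound; 6 hr 37 C; luciferase read at 30 min RT.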
# [14] = qHTS assay to identify small molecule agonists of the retinoic acid receptor (RAR) signaling pathway (AID 1159553); further: potency means the concentration at half of the fitted maximal effect
# In short: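 Cell line C3RL4, RARE luciferase reporter. Treatment: compounds in DMSO, 6 hr, 37 C, 5% CO2, after overnight plating. Detection: luminescence, 30 min RT after reagent.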
# [15] = qHTS assay to identify small molecule antagonists of the estrogen related receptor (ERR) signaling pathway from Tox21 library - cell viability counter screen (AID 1224834); further: nearly all actives have a fitted effect of over 30% in size; further: potency means the concentration at half of the fitted maximal effect
# In short: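 Viability readout (CellTiter-Fluor fluorescence, 30 min at 37 C) multiplexed with the ERR assay; cells treated 17.5 h at 37 C with compounds delivered in DMSO.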
# [16] = target: Luciferin 4-monooxygenase (Photinus pyralis) (UniProt P08659); assay: qHTS assay to identify small molecule inhibitors of firefly luciferase (AID 1224835); further: series mostly up to about 120 µM; nearly all actives have a fitted effect of over 25% in size
# In short: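 Biochemical qHTS: compounds run as interplate titrations against purified firefly enzyme, with D-luciferin and ATP each at its KM concentration. Light output recorded by CCD imaging.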
# [17] = qHTS assay to identify small molecule agonists of the constitutive androstane receptor (CAR) signaling pathway - cell viability counter screen (AID 1224836); further: series mostly up to about 92 µM; nearly all actives have a fitted effect of over 45% in size
# In short: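 Using CellTiter-Fluor, viability of HepG2 cells harbouring hCAR and CYP2B6-2.2kb was measured following 23 h incubation with a 15-concentration compound series plus PK11195 (0.75 uM final).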
# [18] = qHTS assay to identify small molecule antagonists of the retinoid-related orphan receptor gamma (ROR-gamma) signaling pathway - cell viability counter screen (AID 1159520); further: nearly all actives have a fitted effect of over 50% in size
# In short: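 Tet-on ROR gamma CHO cells were given compounds for 2 hr, then doxycycline hyclate at 1 uM final, and incubated 16 hr at 37 C. Viability was measured as ATP content by CellTiter-Glo luminescence.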
# [19] = qHTS assay to identify small molecule antagonists of the estrogen related receptor (ERR) signaling pathway - cell viability counter screen (AID 1224818);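 further: series mostly up to about 46 µM; viability measured after 17.5 h of compound exposure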
# In short: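 Here, ERR cells are plated at 2,000 cells per well, allowed 6 h to attach, and treated with compounds in DMSO for 17.5 h at 37 C. CellTiter-Fluor is then added and fluorescence read after 30 min.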
# [20] = qHTS assay to identify small molecule antagonists of the estrogen related receptor signaling pathway with the pleiotropic PPARgamma coactivator (PGC) cell viability counter screen (AID 1224822;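 further: series mostly up to about 46 µM; viability read after 17.5 h compound exposure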)
# In short: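 qHTS format, DMSO compound stocks pin-transferred onto PGC/ERR cells 6 h after plating; 17.5 h exposure at 37 C, then CellTiter-Fluor fluorescence.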
# Luciferin 4-monooxygenase (Photinus pyralis), sequence (P08659 whole entry, looked up): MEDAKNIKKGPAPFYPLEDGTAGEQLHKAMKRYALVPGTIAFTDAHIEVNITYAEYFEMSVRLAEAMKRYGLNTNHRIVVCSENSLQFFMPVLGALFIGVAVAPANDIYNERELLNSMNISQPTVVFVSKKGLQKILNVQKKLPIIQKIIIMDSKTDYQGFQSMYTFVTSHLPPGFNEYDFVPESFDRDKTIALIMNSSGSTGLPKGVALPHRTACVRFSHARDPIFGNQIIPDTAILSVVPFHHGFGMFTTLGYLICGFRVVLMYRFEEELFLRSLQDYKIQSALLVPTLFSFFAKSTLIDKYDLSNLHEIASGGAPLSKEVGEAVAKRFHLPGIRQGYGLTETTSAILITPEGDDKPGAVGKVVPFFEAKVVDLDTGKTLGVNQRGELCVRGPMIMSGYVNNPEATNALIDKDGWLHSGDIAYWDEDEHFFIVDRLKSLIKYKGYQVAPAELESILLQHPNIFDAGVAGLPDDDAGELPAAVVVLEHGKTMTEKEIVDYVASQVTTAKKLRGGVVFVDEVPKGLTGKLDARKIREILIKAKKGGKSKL
# Retinoic acid receptor RXR-alpha (Homo sapiens), sequence (P19793 whole entry, looked up): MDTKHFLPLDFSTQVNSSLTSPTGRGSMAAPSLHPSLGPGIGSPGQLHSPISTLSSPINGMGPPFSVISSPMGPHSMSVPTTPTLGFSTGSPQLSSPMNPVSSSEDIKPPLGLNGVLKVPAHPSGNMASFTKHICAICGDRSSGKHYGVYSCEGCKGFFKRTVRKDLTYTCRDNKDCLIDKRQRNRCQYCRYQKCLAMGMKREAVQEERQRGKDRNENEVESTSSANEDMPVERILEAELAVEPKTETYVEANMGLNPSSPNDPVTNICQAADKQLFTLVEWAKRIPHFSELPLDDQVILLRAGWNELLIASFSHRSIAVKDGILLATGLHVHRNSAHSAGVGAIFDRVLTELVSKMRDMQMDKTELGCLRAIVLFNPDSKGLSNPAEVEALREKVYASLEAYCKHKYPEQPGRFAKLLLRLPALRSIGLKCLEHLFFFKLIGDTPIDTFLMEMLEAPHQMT
Structure (SMILES),Potency [1],outcome [2],outcome [3],outcome [4],outcome [5],outcome [6],Potency [7],Potency [8],outcome [9],Potency [10],Potency [11],outcome [12],Potency [13],Potency [14],Potency [15],Potency [16],Potency [17],Potency [18],outcome [19],outcome [20]
C=C(C)C(=O)OCCOCCOCCOC(=O)C(=C)C,inactive,inactive,inactive,inactive,inactive,inactive,inactive,inactive,inactive,inactive,inactive,inactive,inactive,inactive,inactive,inactive,inactive,–,–,–
O=C(O)c1cc(O)c(O)c(O)c1,inactive,–,inactive,inactive,inactive,inactive,inactive,inactive,inactive,–,inactive,inactive,inactive,inactive,61.7 µM (active),–,inactive,inactive,–,–
C=CCNC(N)=S,inactive,–,inactive,inactive,inactive,inactive,–,inactive,inactive,–,38 µM (active) and inactive,inactive,inactive,inactive,inactive,inactive,inactive,inactive,–,–
CC(O)COCC(C)O (stereo not given),inactive,–,inactive,inactive,inactive,inactive,inactive,inactive,inactive,inactive,inactive,inactive,–,–,inactive,inactive,inactive,–,–,–
O=c1[nH]c(=O)n([C@H]2C[C@H](O)[C@@H](CO)O2)cc1Br,inactive,inactive,inactive,inactive,inactive,inactive,–,inactive,inactive,inactive,inactive,inactive,–,–,inactive,inactive,inactive,inactive,inactive,inactive
COCCCOc1ccnc(CS(=O)c2nc3ccccc3[nH]2)c1C (stereo not given),inactive,–,inactive,inactive,inactive,inactive,inactive,inactive,inactive,–,inactive,inactive,inactive,3.84 µM (active),inactive,–,inactive,inactive,–,–
CCCCC(CC)COC(=O)CCCCC(=O)OCC(CC)CCCC (stereo not given),inactive,–,inactive,inactive,inactive,inactive,inactive,inactive,inactive,–,inactive,inactive,inactive,inactive,inactive,inactive,inactive,inactive,–,–
CCOC(=O)NNc1nncc2ccccc12,inactive,inactive,inactive,inactive,inactive,inactive,–,inactive,inactive,–,inactive,inactive,inactive,inactive,inactive,inactive,inactive,inactive,–,–
